Compounds without any hit were thinned out: in the full panel of roughly 83,000, 20% have a hit.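 Growth was measured after 48 h exposure to one concentration of compound in 96-well plates. Values under 10 count as active.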 Unmarked numbers belong to inactive results. The source made the active and inactive calls.

Common to all, as to experiment: NCI-60 one-dose screen, 48 h (100 = growth as untreated, 0 = no growth, -100 = all killed)
In one assay the test system is HCT-15 colon. Conditions: 10 µM unless noted.
The test system of another assay is HT29 colon. Conditions: 10 µM unless noted.
The next assay has as its system SNB-75 CNS. Conditions: 10 µM unless noted.
The next assay has as its system SNB-19 CNS. Particulars: 10 µM unless noted.
The subject of the next assay is U251 CNS. Particulars: 10 µM unless noted.
A further assay deals with PC-3 prostate. Particulars: 10 µM unless noted.
For another assay, the system named is SK-MEL-5 melanoma. Conditions: 10 µM unless noted.
The test system of another assay is UACC-62 melanoma. Conditions: 10 µM unless noted.
For the next assay, the system named is LOX IMVI melanoma. Particulars: 10 µM unless noted.
The subject of a further assay is SK-MEL-28 melanoma. Particulars: 10 µM unless noted.
For a further assay, the system named is SK-MEL-2 melanoma. Particulars: 10 µM unless noted.
The next assay has as its system EKVX NSCLC. Conditions: 10 µM.
Another assay concerns SN12C renal. Particulars: 10 µM unless noted.
The subject of another assay is UO-31 renal. Particulars: 10 µM unless noted.
For another assay, the system named is TK-10 renal. Conditions: 10 µM unless noted.
Another assay deals with ACHN renal. Conditions: 10 µM unless noted.
Another assay relates to CAKI-1 renal. Particulars: 10 µM unless noted.
The next assay deals with CCRF-CEM leukemia. Particulars: 10 µM.
The subject of a further assay is MOLT-4 leukemia. Particulars: 10 µM unless noted.
Another assay concerns A498 renal. Conditions: 10 µM unless noted.

As to `CC(C)OC(=O)Nn1cnc2ccccc21`, the growth in the assay with HCT-15 colon is 120%; in the assay with HT29 colon, 111%; in the assay on SNB-75 CNS, 128%; in the assay on SNB-19 CNS, 111%; with U251 CNS it was 106%; in the assay on PC-3 prostate it was 101%. The growth in the assay with SK-MEL-5 melanoma is 108%; in the assay with UACC-62 melanoma, 107%; in the assay with LOX IMVI melanoma, 114%; with SK-MEL-28 melanoma, 128%; with SK-MEL-2 melanoma, 106%; in the assay on EKVX NSCLC, 106%. Also, the growth is 113% with SN12C renal; 93.1% in the assay with UO-31 renal; 87.6% in the assay on TK-10 renal; 114% in the assay with ACHN renal; 92.2% with CAKI-1 renal; 81% with CCRF-CEM leukemia. Moreover, in the assay with MOLT-4 leukemia, the growth was 75.2%.

As for `COc1ccc2nc3cc(Cl)ccc3c(NCCCNC(C)=O)c2c1`, the growth in the assay with HCT-15 colon is 23.6%; in the assay with HT29 colon, 27%; with SNB-75 CNS, 68.9%; in the assay with SNB-19 CNS, 43.4%; in the assay with U251 CNS, 32.3%; with PC-3 prostate, 39.6%. Besides, the growth is 23.5% in the assay with SK-MEL-5 melanoma; 42.6% in the assay with UACC-62 melanoma; 15.9% in the assay on LOX IMVI melanoma; 38.8% in the assay with SK-MEL-28 melanoma; 52.3% in the assay with SK-MEL-2 melanoma; 68.5% with EKVX NSCLC. Moreover, the growth was 38.1% with SN12C renal; 21.2% in the assay with UO-31 renal; 44.2% with TK-10 renal; 16.1% in the assay on ACHN renal; 40.6% in the assay with CAKI-1 renal; 39% with CCRF-CEM leukemia. For the same compound, the growth in the assay on MOLT-4 leukemia is 26.5%.

On to `COc1cc2c(c(OC)c1OC)C(=O)CC(c1cccc(C(=O)Nc3cccc(Br)c3)c1)O2` (configuration not stated), for which the growth in the assay on HCT-15 colon was 72.1%; in the assay on HT29 colon, 82.3%; with SNB-75 CNS it was 75.4%; in the assay on SNB-19 CNS, 76.4%; in the assay on U251 CNS, 81.8%; in the assay with PC-3 prostate, 59.1%. Further, the growth in the assay with SK-MEL-5 melanoma is 72.9%; with UACC-62 melanoma it was 58.4%; with LOX IMVI melanoma, 90%; in the assay on SK-MEL-28 melanoma, 91.9%; in the assay with SK-MEL-2 melanoma it was 73.8%; in the assay on EKVX NSCLC, 85.1%. The growth is 71.7% in the assay on SN12C renal; 51.3% with UO-31 renal; 109% in the assay with TK-10 renal; 89.1% in the assay with ACHN renal; 85.3% in the assay with CAKI-1 renal; 45% with CCRF-CEM leukemia. Also, the growth in the assay with MOLT-4 leukemia is 48.8%.

Turning to `COc1cc2cc3cc4cc(OC)c(OC)cc4c(C)[n+]3cc2cc1OC` (tested in a mixture with another compound), the growth in the assay with HCT-15 colon was 91.8%; with HT29 colon, 79.2%; in the assay on SNB-75 CNS it was 73.1%; in the assay on SNB-19 CNS, 96.2%; in the assay on U251 CNS it was 76.9%; with PC-3 prostate, 67.8%. Moreover, the growth was 82.4% in the assay with SK-MEL-5 melanoma; 84.3% in the assay on UACC-62 melanoma; 84.4% in the assay on LOX IMVI melanoma; 116% in the assay with SK-MEL-28 melanoma; 69.5% with SK-MEL-2 melanoma; 60.8% in the assay on EKVX NSCLC. Moreover, the growth in the assay on SN12C renal was 85.7%; in the assay on UO-31 renal it was 59.6%; with TK-10 renal it was 117%; with ACHN renal, 95.2%; in the assay on A498 renal it was 93.6%; with CCRF-CEM leukemia it was 51.8%.

For `CC([C@H]1CCC2C3CCC4C[C@@H](N)CC[C@]4(C)C3CC[C@@]21C)N(C)C` (some centres not stated), the growth in the assay on HCT-15 colon is 3.11% (active); with HT29 colon, 15.1%; in the assay on SNB-75 CNS, 55.8%; in the assay on SNB-19 CNS, 98.7%; in the assay with U251 CNS it was 65.9%; in the assay on PC-3 prostate, 64.5%. The growth with SK-MEL-5 melanoma was -47.8% (active); in the assay with UACC-62 melanoma it was 50.9%; in the assay with LOX IMVI melanoma, 17.5%; in the assay with SK-MEL-28 melanoma, -26.6% (active); in the assay on SK-MEL-2 melanoma, 91.7%; in the assay with EKVX NSCLC, 69.4%. Moreover, the growth is 75.8% in the assay with SN12C renal; -4.26% (active) in the assay on UO-31 renal; 109% in the assay with TK-10 renal; 78.1% with ACHN renal; 48.8% in the assay with CAKI-1 renal; 89.4% in the assay on A498 renal. Moreover, the growth is 42.3% with CCRF-CEM leukemia and 38.6% with MOLT-4 leukemia.

With `COCn1c(C(=O)OC)cc2oc(/C=C3/SC(=S)N(N)C3=O)cc21`, the growth in the assay with HCT-15 colon was 105%; in the assay on HT29 colon it was 97.2%; in the assay with SNB-75 CNS it was 64.6%; in the assay on SNB-19 CNS it was 97.2%; in the assay on U251 CNS, 75.8%; with PC-3 prostate it was 57.2%. Moreover, the growth in the assay on SK-MEL-5 melanoma was 91.7%; with UACC-62 melanoma, 94%; in the assay with LOX IMVI melanoma, 87.3%; with SK-MEL-28 melanoma, 92.9%; in the assay with SK-MEL-2 melanoma, 96.9%; with EKVX NSCLC, 91.8%. For the same compound, the growth in the assay on SN12C renal is 121%; with UO-31 renal it was 95.7%; in the assay on TK-10 renal, 101%; with ACHN renal, 110%; with CAKI-1 renal, 87.3%; in the assay on CCRF-CEM leukemia it was 98.1%. In the assay with MOLT-4 leukemia, the growth was 68.6%.

Take `O=C(Cc1ccccc1[N+](=O)[O-])c1ccc2c(c1)OCO2`: the growth in the assay on HCT-15 colon is 104%; with HT29 colon, 102%; in the assay on SNB-75 CNS, 91.3%; in the assay with SNB-19 CNS it was 97.7%; in the assay with U251 CNS it was 98.8%; in the assay on PC-3 prostate, 96.8%. Moreover, the growth in the assay with SK-MEL-5 melanoma is 103%; in the assay on UACC-62 melanoma, 88.8%; in the assay on LOX IMVI melanoma, 96.9%; in the assay with SK-MEL-28 melanoma it was 105%; in the assay on SK-MEL-2 melanoma, 99.4%; with EKVX NSCLC, 97.5%. In addition, the growth in the assay with SN12C renal was 96%; in the assay with UO-31 renal, 80.1%; with TK-10 renal, 91.6%; in the assay with ACHN renal, 103%; with CAKI-1 renal, 97.8%; in the assay on CCRF-CEM leukemia, 76.3%. Moreover, the growth in the assay with MOLT-4 leukemia is 86.6%.

With `CCOC(=O)c1c2c(cn1Cc1ccccc1)-c1oncc1CC2`, the growth in the assay with HCT-15 colon is 105%; with HT29 colon, 111%; in the assay with SNB-75 CNS it was 84%; in the assay on SNB-19 CNS, 84.9%; in the assay on U251 CNS, 72.7%; in the assay on PC-3 prostate, 97.3%. Further, the growth in the assay on SK-MEL-5 melanoma was 102%; in the assay on UACC-62 melanoma, 91.9%; in the assay on LOX IMVI melanoma, 98.9%; with SK-MEL-28 melanoma it was 108%; in the assay on SK-MEL-2 melanoma, 115%; in the assay with EKVX NSCLC it was 91.3%. The growth in the assay on SN12C renal is 76.1%; in the assay with UO-31 renal it was 48.7%; in the assay on TK-10 renal it was 77.4%; with ACHN renal it was 94.1%; in the assay on CAKI-1 renal, 82.8%; in the assay on CCRF-CEM leukemia, 96%. Besides, in the assay on MOLT-4 leukemia, the growth is 100%.

The record behind these values is PubChem BioAssay (NCI).
